Laboratory results published in the supplement of paper PMC10338343.
± gives the standard deviation.

What was measured:
[1] = system: MILI (PIWIL2) piRISC loaded with L1MC piRNA (26 nt); assay: pre-steady-state target cleavage rate (min^-1); guide: L1MC piRNA 5'p-UAACUAAAUACUAUGCAAGCUGUAGG; higher = faster piRNA-guided slicing of the target
In short: (§1)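 The pre-steady-state cleavage rate was obtained by Cleave-'n-Seq with a burst-and-steady-state fit. A transcribed, DNA-blocked target RNA library (0.1 nM) was mixed with 1 nM active affinity-purified piRISC carrying one synthetic guide, with or without 500 nM GTSF1 partner protein, in HEPES–potassium acetate buffer at 33 °C for 0–8 or 0–960 min. Uncleaved targets were sequenced and normalised to depth and to weakly complementary targets, with three trials pooled and k3 capped at 0.0001 min^-1.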

[2] = system: EfPiwi piRISC loaded with L1MC piRNA (26 nt); assay: pre-steady-state target cleavage rate (min^-1); auxiliary factor: 500 nM Ephydatia muelleri Gtsf1; guide: L1MC piRNA 5'p-UAACUAAAUACUAUGCAAGCUGUAGG; MIWI and MILI are mouse PIWI proteins and EfPiwi is from a freshwater sponge; tags in brackets are library labels; higher = faster piRNA-guided slicing of the target
In short: as §1

[3] = auxiliary factor: 500 nM mouse GTSF1
[4] = auxiliary factor: none (no GTSF1)

Sequence	pre-steady-state target cleavage rate [1, 3]	pre-steady-state target cleavage rate [1, 4]	pre-steady-state target cleavage rate [2]
UCCUGCAACAGCUUGCAUAGUAUUUAGUAA	0.333 ± 0.031	0.00819 ± 0.0029	0.00572 ± 0.0023
UCCUGGUACAGCUACCAUAGUAUUUAGUUA	0.305 ± 0.044	0.00616 ± 0.0022	0.00432 ± 0.0019
UCCUCCUACAGCGUUGCAUAGUAUUUAGUUA	0.296 ± 0.021	0.0063 ± 0.0021	0.0299 ± 0.009
UCCUGGAACAGGUUGCAUAGUAUUAAGUUA	0.213 ± 0.023	0.00415 ± 0.0022	0.00329 ± 0.0021
UCCUCCUACAGCUUGCAUAGUAUUUGGUUA	0.279 ± 0.024	0.00706 ± 0.0026	0.00583 ± 0.0021
UCCUCCUACAGCUUCAUAGUAUUUAGUUA	0.238 ± 0.013	0.0049 ± 0.002	0.0399 ± 0.015
UCCUCCUACACGUUGCAUAGUAUUUAGUUA	0.321 ± 0.021	0.00729 ± 0.0026	0.136 ± 0.035
UCCUGGAUCAGCUUGCAUAGUAUUUAGUCA	0.285 ± 0.019	0.0107 ± 0.0027	0.0102 ± 0.0044
UCCUGGUACAGCUUGCAUAGUUAUUAGUUA	0.0387 ± 0.015	0.00509 ± 0.0027	0.00325 ± 0.0025
UCCUGGAUGUCGAUGCAUAGUAUUUAGUUUA	0.0871 ± 0.014	0.0069 ± 0.0031	0.00642 ± 0.0029
UCCUGGUACAGGUUGCAAAGUAUUUAGUUA	0.117 ± 0.012	0.0143 ± 0.0038	0.00511 ± 0.0028
UCCUGCAACAGCUUGCUUAGUAUUUAGUUA	0.293 ± 0.016	0.00661 ± 0.0026	0.0143 ± 0.0036
UCCUGCUGCAGCUUGCAUAGUAUUUAGUUA	0.331 ± 0.024	0.00762 ± 0.0024	0.0729 ± 0.016
UCCUCCUACAGCUUGCAUAGUCUUUAGUUA	0.198 ± 0.023	0.00522 ± 0.0021	0.0068 ± 0.0025
UCCUGCUACAGCUAGCAUAGUAUAUAGUUA	0.27 ± 0.03	0.00448 ± 0.0023	0.00485 ± 0.0017
UCCUGCUACAGCUUGGAUAGUAUUUAGUUA	0.296 ± 0.017	0.0119 ± 0.0026	0.017 ± 0.0041
UCCUGCUACAGCUUAGCAUAGUAUUUAGUUA	0.276 ± 0.014	0.0072 ± 0.0026	0.0477 ± 0.015
UCCUGGAUCUGGUUGCAUAGUAUUUAGUUA	0.158 ± 0.014	0.0105 ± 0.0029	0.0604 ± 0.015
UCCUGCUACAGCUUGCAUGUAUUUAGUUA	0.104 ± 0.02	0.00362 ± 0.0023	0.00438 ± 0.0028
UCCUGCUACAGCUUUGCAUAGUAUUUAGUUA	0.263 ± 0.02	0.00559 ± 0.0027	0.0161 ± 0.0053
UCCUGGAACAGCUGUGCAUAGUAUUUAGUUA	0.206 ± 0.015	0.00954 ± 0.0024	0.00999 ± 0.0023
UCCUCCUUGUGCUUGCAUAGUAUUUAGUUA	0.157 ± 0.012	0.00963 ± 0.002	0.0113 ± 0.0034
UCCUGCUACAGGUUGCAUAGUUUUUAGUUA	0.0345 ± 0.007	0.0063 ± 0.0021	0.00998 ± 0.0028
UCCUGGAUCAGCUUGCAAUGUAUUUAGUUA	0.0475 ± 0.011	0.00413 ± 0.0025	0.00462 ± 0.0039
UCCUGCUAGAGCUUGCUUAGUAUUUAGUUA	0.162 ± 0.01	0.00643 ± 0.002	0.00554 ± 0.002
UCCUGGUACAGCUUGCAUAUUAUUUAGUUA	0.0704 ± 0.01	0.00385 ± 0.0027	0.00464 ± 0.0037

Sequence	pre-steady-state target cleavage rate [1, 3]	pre-steady-state target cleavage rate [1, 4]	pre-steady-state target cleavage rate [2]
UCCUGGUACCGCUUGCAUAGUAUUUAGUUA	0.293 ± 0.037	0.0123 ± 0.0052	0.00412 ± 0.0035
UCCUGGAUCAGCUUGCAUAGUAUUUAGAUUA	0.0478 ± 0.011	0.00315 ± 0.0026	0.00483 ± 0.0016
UCCUCCUACUGGUUGCAUAGUAUUUAGUUA	0.226 ± 0.021	0.00818 ± 0.0021	0.1 ± 0.025
UCCUGGAUGUCCUUAGCAUAGUAUUUAGUUA	0.0724 ± 0.016	0.00307 ± 0.0025	0.00479 ± 0.003
UCCUCCUACAGCUUGCAUAGUAUCUAGUUA	0.176 ± 0.02	0.00564 ± 0.0022	0.00718 ± 0.0032
UCCUGGAUCAGGUUGCAUACUAUUUAGUUA	0.0436 ± 0.0082	0.00331 ± 0.0025	0.00262 ± 0.0019
UCCUGGUACAGCUUGCAUAGUAUAUUGUUA	0.146 ± 0.042	0.00411 ± 0.0035	0.00333 ± 0.0026
UCCUGGAACAGCUUGCAUAGUAUUUAGUUUA	0.321 ± 0.018	0.00981 ± 0.003	0.0245 ± 0.0071
UCCUGCUAAGCUUGCAUAGUAUUUAGUUA	0.182 ± 0.018	0.00403 ± 0.0019	0.00771 ± 0.0024
UCCUGGAUGAGCUUGCAUCGUAUUUAGUUA	0.0594 ± 0.0092	0.00554 ± 0.0025	0.00975 ± 0.0029
UCCUGGUACAGGCUUGCAUAGUAUUUAGUUA	0.203 ± 0.026	0.0131 ± 0.0043	0.00759 ± 0.0028
UCCUCCUACAGCAUGCAAAGUAUUUAGUUA	0.161 ± 0.015	0.00732 ± 0.0021	0.0492 ± 0.017
UCCUGGAUGUCCUUGCAUAGUAUUAAGUUA	0.116 ± 0.019	0.00289 ± 0.0026	0.00404 ± 0.0034
UCCUGCUACACCUUGCAUAGUUUUUAGUUA	0.0358 ± 0.01	0.00475 ± 0.0022	0.00395 ± 0.002
UCCUGCUACAGCAUGCAUAGUAUUUUGUUA	0.167 ± 0.029	0.00333 ± 0.0032	0.00422 ± 0.002
UCCUGGAUGUGCAAGCAUAGUAUUUAGUUA	0.055 ± 0.012	0.00481 ± 0.0026	0.00427 ± 0.0022
UCCUCCUACAGCUUGGAUAGUAUUAAGUUA	0.134 ± 0.017	0.00275 ± 0.0027	0.00905 ± 0.0043
UCCUACUACAGCUUGCAUAGUAUUUAGUUA	0.294 ± 0.02	0.00883 ± 0.0027	0.0579 ± 0.018
UCCUGCUACAGCUUGGUUAGUAUUUAGUUA	0.262 ± 0.015	0.0061 ± 0.002	0.0105 ± 0.0033
UCCUGCUACACCUUGCAUAGUAAUUAGUUA	0.157 ± 0.026	0.00684 ± 0.002	0.00647 ± 0.0028
UCCUGGAUCAGCUUGCAUAGUAUAUAGUUA	0.268 ± 0.017	0.00895 ± 0.0025	0.0716 ± 0.02
UCCUGGAAACAGCUUGCAUAGUAUUUAGUUA	0.347 ± 0.019	0.0105 ± 0.0038	0.164 ± 0.034
UCCUGCUACAGCUUGGAUAGUAUAUAGUUA	0.222 ± 0.026	0.00442 ± 0.0023	0.0128 ± 0.0037
UCCUGGAACAGCUUGCAUAGUAUUUGAGUUA	0.209 ± 0.035	0.00299 ± 0.003	0.00552 ± 0.0019
UCCUGGAUUAGCUUGCAUAGUAUUUAGUUA	0.232 ± 0.016	0.00961 ± 0.0024	0.0447 ± 0.011
UCCUGCUACACCUUGCAUAGUAUUUAGUAA	0.192 ± 0.035	0.00445 ± 0.0026	0.00559 ± 0.0032
